# G9a inh: G9a (human) methyltransferase inhibition. Potency, µM (doses to about 102 µM), inactives show at the top dose activity, negative = inhibition, hits mostly inhibitors. Q96KQ7. G9a H3K9 monomethylation, AlphaScreen, 2 h. hit rate 8.8% among 350,000; note: % is set by controls: 0 for no effect and ±100 for the full control effect; nearly all actives have a fitted effect of over 75% in size
#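 Signal arises when biotinylated H3K9 peptide, once monomethylated, bridges streptavidin donor and antibody-captured acceptor beads. Enzyme at 20 nM was preincubated 15 min with test compounds; peptide 500 nM and SAM 20 uM then reacted for 2 h.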
# HP1b binding inh: HP1-beta chromodomain-methylated histone interaction inhibition. AlphaScreen HP1-beta / biotin-H3K9me3 peptide binding. Potency, µM (top dose mostly 114 µM), inactives show top-dose activity change, negative = inhibition, most hits filed as inhibitors. hit rate 0.56% among 390,000. AID 540317; note: nearly all actives have a fitted effect of over 70% in size
#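 HP1-beta protein (50 nM final) preincubated 30 min at room temperature with biotinylated H3(1-18)K9me3 peptide (50 nM) in PBS pH 7.4, 0.01% Tween-20, then compound added for 30 min. AlphaScreen streptavidin donor/nickel chelate acceptor beads (10 ug/mL final), 30 min dark, luminescence read.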
# BAZ2B inh: inhibitors of human BAZ2B bromodomain; Q9UIF8; AlphaScreen BAZ2B-H3K14Ac peptide displacement; Potency, µM (top dose mostly 114 µM), for the others: at the top dose activity change, negative = inhibition, hits mostly inhibitors; hit rate 4.4% among 360,000; AID 504333; note: % is set by controls: 0 for no effect and ±100 for the full control effect; nearly all actives have a fitted effect of over 60% in size
#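 AlphaScreen displacement of biotin-H3(5-23)K14Ac peptide (50 nM final) from BAZ2B (50 nM final) in PBS pH 7.4, 0.01% Tween-20; complex preformed 30 min RT, then compounds (top 110 uM) 30 min RT, beads 20 min dark.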
# JMJD2A Tudor: blocks the human JMJD2A Tudor domain | AlphaScreen JMJD2A-Tudor / H3K4me3 peptide binding | Potency, µM (doses to about 114 µM), for the others: at the highest dose activity change, negative = inhibition, most hits filed as inhibitors | hit rate 4.4% among 390,000 | AID 504339; note: % is set by controls: 0 for no effect and ±100 for the full control effect; nearly all actives have a fitted effect of over 50% in size
# Target sequence (O75164 whole entry, looked up, the tested form may be a part): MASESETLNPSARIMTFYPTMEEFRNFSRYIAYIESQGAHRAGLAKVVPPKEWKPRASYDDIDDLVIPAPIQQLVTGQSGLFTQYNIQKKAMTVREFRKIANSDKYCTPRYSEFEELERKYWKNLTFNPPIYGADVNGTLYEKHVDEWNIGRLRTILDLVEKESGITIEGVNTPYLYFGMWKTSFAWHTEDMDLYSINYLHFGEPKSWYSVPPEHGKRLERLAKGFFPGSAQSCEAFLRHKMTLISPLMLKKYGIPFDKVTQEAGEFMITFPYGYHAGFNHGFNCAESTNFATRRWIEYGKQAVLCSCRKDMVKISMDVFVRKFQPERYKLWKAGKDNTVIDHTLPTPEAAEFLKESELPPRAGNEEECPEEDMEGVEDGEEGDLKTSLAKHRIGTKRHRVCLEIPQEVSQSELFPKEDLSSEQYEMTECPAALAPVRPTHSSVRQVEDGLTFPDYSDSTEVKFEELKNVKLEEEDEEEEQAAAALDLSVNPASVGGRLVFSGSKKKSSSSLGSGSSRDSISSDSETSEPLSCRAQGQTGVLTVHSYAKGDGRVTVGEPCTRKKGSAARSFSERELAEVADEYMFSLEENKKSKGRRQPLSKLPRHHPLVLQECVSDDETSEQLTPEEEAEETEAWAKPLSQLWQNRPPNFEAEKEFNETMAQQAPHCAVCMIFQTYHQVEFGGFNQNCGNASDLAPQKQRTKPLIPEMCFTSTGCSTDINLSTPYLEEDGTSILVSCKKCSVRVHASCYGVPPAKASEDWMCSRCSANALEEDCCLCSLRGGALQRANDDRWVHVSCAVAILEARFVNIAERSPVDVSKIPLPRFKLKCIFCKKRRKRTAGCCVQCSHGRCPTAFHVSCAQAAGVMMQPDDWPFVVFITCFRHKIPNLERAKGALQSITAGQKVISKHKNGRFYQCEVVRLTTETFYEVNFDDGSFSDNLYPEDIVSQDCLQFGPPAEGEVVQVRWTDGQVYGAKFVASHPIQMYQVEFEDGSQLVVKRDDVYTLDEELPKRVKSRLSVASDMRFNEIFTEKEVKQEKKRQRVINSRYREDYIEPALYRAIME
# VDR inh: inhibitors of human vitamin D receptor | hit rate 0.93% among 400,000 | Potency, µM, inactives show max response, negative = inhibition, usual class: inhibitors | VDR-SRC2-3 peptide fluorescence polarization, 2 h; note: % is set by controls: 0 for no effect and ±100 for the full control effect
#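 After 23 nl compound addition and a short centrifugation, plates sat for 2 hours at ambient temperature; polarization of fluorescence then indicated loss of VDR binding to peptide SRC2-3.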
# PLK1 PBD inh: blocks phosphopeptide binding to human PLK1 polo-box domain; P53350; Plk1 PBD binding of FITC phosphopeptide, fluorescence polarization; Potency, µM, without a hit: max response, negative = inhibition, most hits filed as inhibitors; hit rate 2.8% among 360,000; AID 720504; note: series mostly up to about 57 µM; % is set by controls: 0 for no effect and ±100 for the full control effect; nearly all actives have a fitted effect of over 65% in size
# * = called active by the depositor; ? = inconclusive; . = not tested or not shown; [ ] = dose if it differs, or a comment. Sampled rows, rich in hits. Any-hit rate of the full collection: about 11%. Calls come from the whole dose curve; as a rule, active = well fitted curve in the direction sought with a large enough effect; inconclusive = small, poorly fitted or top-dose-only effect, or another doubt; inactive = no such curve, though single readings can be large; an effect the other way counts as inactive or inconclusive. Potency is the fitted concentration of half-maximal effect.
SMILES,G9a inh,HP1b binding inh,BAZ2B inh,JMJD2A Tudor,VDR inh,PLK1 PBD inh
COC(=O)CSc1nnc(CNc2ccc(Cl)cc2)n1-c1ccccc1,?,18.1%,-6.4%,-23.7%,8.0%,-9.0%
Cc1ccc(/C=N/NC(=O)CNC(=O)c2ccc(S(=O)(=O)N3CCCC3)cc2)o1,44.7µM*,37.4%,-14.3%,-9.7%,1.7%,-2.0%
CCC(=O)Nc1c(C#N)c2nc3ccccc3nc2n1C1CCCCC1,-11.3%[12.7 µM],64.6%,-2.9%,-11.5%[57.1 µM],6.4%,-0.1%
O=c1c2c(C(F)(F)F)cc(C(F)(F)F)nc2[nH]n1-c1ccccc1,7.94µM*,-22.6%,?,?,-4.4%,-11.1%
CCN(CC(=O)NC(C)C)C(=O)c1ccc(S(=O)(=O)N(C)c2ccccc2OC)cc1,13.4%[59 µM],?,-8.3%,?,?,2.99µM*
COc1ccc2[nH]c(C(=O)O)c(CCC(=O)O)c2c1,?,27.8%,-28.3%,-11.6%,-7.1%,-3.3%
C#CCOCCOCCOCCNc1nc(N2CCN(C(=O)[C@H](CCC(=O)O)n3cc(CN)nn3)CC2)nc(N2CCN(C(=O)[C@H](CCCN=C(N)N)n3cc(C(N)[C@@H](C)CC)nn3)CC2)n1 (stereo partly drawn),.,21.7%,.,?,-10.6%,-0.8%
O=C(Nc1ccc(Cl)c(S(=O)(=O)N2CCOCC2)c1)c1ccccc1-c1ccc(C(F)(F)F)cc1,16.2%[59 µM],52.4%,5.9%,-12.5%,-7.8%,-4.1%
COCCNC(=O)C1(C)CCCN(Cc2cccc(OC(=O)c3ccccc3)c2)C1 (stereo not drawn),.,.,.,.,.,-2.9%
CNC(=S)N(CCc1c(C)[nH]c2ccc(OC)cc12)Cc1ccco1,50.1µM*,-5.6%,?,?,-5.8%,-20.5%
O=[N+]([O-])c1ccc(-c2cnc[nH]2)cc1,.,22.7%,?,-14.2%,-13.7%,-16.6%
Cc1cc2c(cc(C(=O)OC(C(=O)NCc3ccco3)C(C)C)n2C)o1 (stereo not drawn),39.8µM*,-15.5%,?,?,8.6%,-6.7%
COc1cc(C(=O)NCc2ccc3[nH]c(C)cc3c2)cc(OC)c1OC,?,29.0%,-37.2%,-8.7%,-11.8%,4.1%
O=C1Nc2c(ccc(Cl)c2Cl)C(=O)C1(F)c1ccccc1 (stereo not drawn),44.7µM*,0.3%,-26.4%,-21.6%,-27.8%,-29.4%
Cc1cccc(C)c1OCc1nnc(NC(=O)CSc2ccc(Cl)cc2)s1,16.1%[59 µM],32.1%,4.4%,-8.8%,3.8%,-5.5%
FC(F)Oc1cccc2cccnc12,-6.6%[59 µM],12.4%,-4.7%,-0.6%,16.1%,-8.0%
COc1ccc(C(=O)N/N=C/c2sc(N3CCOCC3)nc2-c2ccccc2)cc1OC,-1.9%,36.7%,-24.9%,-16.1%,-3.6%,-7.5%
Cc1cc(C)n(-c2cc(Cl)ccc2[N+](=O)[O-])n1,5.9%,-4.8%,9.3%,-13.1%,-5.1%,26.7µM*
CCCOc1ccc(Cc2c(COCC)[nH]c(=S)[nH]c2=O)cc1,44.7µM*,3.4%,-15.8%,-20.3%,11.2%,?
Cc1ccc(C)c(OCCCNC2CCCC2)c1C,7.08µM*,?,?,0.794µM*,5.2%,-15.1%
CC(C)=N/N=C(\N)SCc1ccccc1,7.94µM*,33.0%,79.4µM*,-19.4%,-23.6%,-7.8%
CCOc1ccc(Nc2nc3cc(S(=O)(=O)N(CC)CC)ccc3o2)cc1,2.24µM*,-52.5%,-27.2%,-16.8%,79.4µM*,5.32µM*
CC(C)(C)N=C1C([N+](=O)[O-])=CC=C2C1=NC1(CCCCC1)N2O,3.55µM*,25.1µM*,5.62µM*,6.31µM*,-3.8%,-10.0%
O=C(Cn1ccc2ccccc2c1=O)NCCC(=O)NC1CCN(Cc2ccccc2)CC1,79.3%[59 µM],11.4%,62.8%,2.3%,8.4%,-14.3%
CCOc1ccc(NC(=S)NNc2ccnc3cc(Cl)ccc23)cc1,7.08µM*,11.2µM*,?,22.4µM*,?,?
SMILES,G9a inh,HP1b binding inh,BAZ2B inh,JMJD2A Tudor,VDR inh,PLK1 PBD inh
Cc1ccc(OCC(=O)c2c(N)n(C)c(=O)n(C)c2=O)c([N+](=O)[O-])n1,59.9%[12.7 µM],20µM*,25.1µM*,?,-6.8%,?
S=c1[nH]nc(CN2CCCC2)n1Cc1ccccc1,50.1µM*,11.3%,-4.0%,3.55µM*,-25.2%,-20.1%
CCc1nc2c(OCc3ccc(C#N)cc3)cccn2c1N(C)C(=O)C(C)C,.,.,.,.,.,-6.9%
COc1ccc(CN(Cc2ccccc2)C(=O)CN2CCN(C)CC2)cc1COc1ccc(NC(C)=O)cc1,.,-5.8%,.,35.5µM*,-9.2%,.
COc1cccc(CNC(=O)c2cc(S(=O)(=O)N3CCCCCC3)cn2C)c1,8.4%[59 µM],10.8%[57 µM],-15.3%,-13.7%,8.1%,.
COc1ccccc1NS(=O)(=O)c1cc(NC(=S)NCCN2CCOCC2)ccc1N1CCOCC1,10µM*,?,?,?,79.4µM*,5.32µM*
Cc1ccc(CS(=O)(=O)c2ncc(Cl)c(C(=O)Nc3ccc(OC(F)F)cc3)n2)cc1,.,-21.8%[57 µM],-29.3%,?,?,21.2µM*
CCn1c2ccccc2c2cc(C3C(C#N)=C(N)Oc4n[nH]c(COC)c43)ccc21 (stereo not drawn),?,-4.6%,-36.8%,?,-23.6%,5.97µM*
Fc1ccc(-c2nnc(-c3ccc(Cl)cc3)o2)cc1,20.5%[59 µM],14.5%,-2.8%,-13.5%,-9.4%,-13.1%
COc1cc(NC(=O)C2=C(N3CCOCC3)/C(=C\c3ccc(N(C)C)cc3)CCC2)cc(OC)c1OC,?,?,39.8µM*,28.2µM*,-12.9%,-15.2%
CC(=O)Nc1ccc(NC(=O)Cc2ccc(S(=O)(=O)N3CCCCC3)cc2)cc1,39.8µM*,41.2%,-33.5%,-13.1%,0.7%,-2.8%
CCc1ccc(NC(=O)C2CC=CCC2C(=O)O)cc1 (stereo not drawn),-1.2%,34.2%,-4.6%,-8.1%,1.0%,-6.2%
Cc1cc(C(=O)NNC(=O)CCN2CCN(c3ccccc3)CC2)c2ccccc2n1,6.1%,20.7%,-5.7%,-11.7%,3.3%,-6.1%
O=[N+]([O-])c1cc(Br)cc(/C=N/n2cnnc2)c1O,31.6µM*,-11.7%,?,-33.6%,-15.2%,?
Cc1ccccc1C(=O)NCC(C)NC(=O)c1ccccc1C (stereo not drawn),.,20.0%,.,5.8%,-0.2%,-3.3%
O=C(Nc1cc(F)ccc1F)c1ccc(CN2CC(=O)N3CCCCC3C2=O)cc1 (stereo not drawn),-13.6%[59 µM],8.6%,-9.1%,-4.3%,5.4%,.
COCCCn1c(=S)[nH]c2sc3c(c2c1=O)CCCC3,8.91µM*,1.8%,-3.5%,?,-18.6%,?
CCc1cccc(C)c1NC(=O)CCCn1c(=O)c2cccn2c2cccnc21,66.0%,1.5%,-13.5%,-5.1%,?,23.8µM*
